High-throughput results (PubChem BioAssay)
Nrf2 ARE act – qHTS of Nrf2 Activators | AREc32 ARE-luciferase reporter (MCF7-derived line), luminescence, 24 h | Potency, µM (top dose mostly 46.1 µM), without a hit: at the highest dose activation, actives largely listed as activators | 410,000 compounds, 0.31% hits | AID 624171, 2012; further: potency means the concentration at half of the fitted maximal effect; % of control where 0% means no effect; nearly all actives have a fitted effect of over 65% in size
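Quantitative high-throughput format: AREc32 reporter cells, 1000 per well, received compound by pin transfer and were incubated 24 hr at 37 deg C, 5% CO2, before Steady-Glo luminescence detection.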
Nrf2 block – Nrf2 qHTS screen for inhibitors; A549 ARE-Fluc reporter, luciferase luminescence, 18-24 h; Potency, µM (top dose mostly 46 µM), without a hit: at the top dose activity change, negative = inhibition, usual class: inhibitors; 360,000 compounds, 2.1% hits; AID 504444, 2011; further: potency means the concentration at half of the fitted maximal effect; on the % scale 0 is the no-effect control and ±100 the full control effect; nearly all actives have a fitted effect of over 60% in size
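A549 ARE_Fluc cells (5000/well, 5% FBS OPTI-MEM) pre-incubated 2 h, then treated with compounds 18-24 h at 37C/5% CO2 in concentration-response. CellTiter-Fluor viability read first; BugLite luciferase luminescence after 15 min at room temperature gives Nrf2 activity.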
ClpP mod – qHTS Assay for Activators of ClpP; ATP-dependent Clp protease proteolytic subunit (Bacillus subtilis (strain 168)), P80244; purified B. subtilis ClpP, FRET peptide cleavage, 20 min; Potency, µM (top dose mostly 57.5 µM), for the others: at the top dose activity change, negative = active; 340,000 compounds, 1.9% hits; active means well fitted falling curve with a large enough effect; inconclusive means small, poorly fitted or top-dose-only effect; inactive means no such curve, though single readings can be large or run the other way; further: potency means the concentration at half of the fitted maximal effect; the source files actives as falling curves though it sought activators and does not explain the sign; nearly all actives have a fitted effect of over 65% in size
Target sequence (P80244 whole entry, looked up): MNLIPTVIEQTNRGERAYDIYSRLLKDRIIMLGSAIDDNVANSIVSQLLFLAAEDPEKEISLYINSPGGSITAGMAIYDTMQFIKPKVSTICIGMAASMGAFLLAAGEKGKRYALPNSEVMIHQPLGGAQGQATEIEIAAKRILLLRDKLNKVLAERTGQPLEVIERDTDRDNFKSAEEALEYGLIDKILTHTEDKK
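FRET quenching reversal measured ClpP activation: 10 microg/mL B. subtilis ClpP at pH 8 with the FRET-FV decapeptide, read at 430 nm after 320 nm excitation. The 20-min minus 0-min signal was scaled between DMSO/no-enzyme wells and ADEP (5.8 microM final).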
miR-21 act – qHTS Assay for Modulators of miRNAs and/orActivators of miR-21 | AID 2288, 2010 | 340,000 tested, under 10 active | HeLa miR-21 FLuc reporter, luciferase, 48 h | Potency, µM (doses to about 38.3 µM), inactives show at the highest dose activity change, positive = activation, hits mostly activators;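 further: % of control where 0% means no effect; miR-21 action dims this reporter so a rising signal means less miR-21 action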
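HeLa miR-21-FLuc reporter line, endogenous miR-21; 2000 cells/well in DMEM/10% FBS; compound titration up to ~40uM final, 48 h, 37 degree Celsius; luciferase detection reagent, 15 min lysis, CCD luminescence.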
IL-2 act – qHTS of IL-2 Activators. IL-2 activation reporter assay, cell-based qHTS; stimulated with anti-CD3/CD4/CD28 beads; in transgenic mouse T cells. activation, % (series mostly up to about 46 µM). 360,000 compounds, 0.065% hits. AID 652025, 2013; in the data active means activation above about 50%; inconclusive means mostly about 30% to 49%; further: 0% is about no effect
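Readout is EGFP and DsRed signal by fluorescent plate cytometry after 18 h at 37 degrees C. Transgenic mouse T cells (750/well) received compound for 60 min before bead stimulation (anti-CD3, anti-CD4, anti-CD28); memory T cells served as non-tolerant control.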
A549 viability – Nrf2 qHTS screen for inhibitors: counterscreen for cytotoxicity. Potency, µM (highest dose often 46 µM), for inactives: top-dose activity change, negative = cytotoxicity, actives largely listed as inhibitors. A549 ARE-Fluc cells, CellTiter-Fluor viability, 18-24 h. 390,000 compounds, 0.16% hits; further: potency means the concentration at half of the fitted maximal effect; on the % scale 0 is the no-effect control and ±100 the full control effect
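Cytotoxicity counterscreen: CellTiter-Fluor fluorescence was measured in A549 ARE_Fluc cells after 18-24 h of compound exposure in a concentration series. The subsequent BugLite luminescent read reports ARE-luciferase activity.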
The depositor's hits bear a star; ? = inconclusive; nt = not tested or not shown; [ ] = remark or other dose. The list is not random: actives were taken first. Their share in the collection is about 3.7%. Unless noted, the call rests on the fitted dose curve; in most records, active means well fitted curve in the direction sought with a large enough effect; inconclusive means small, poorly fitted or top-dose-only effect, or another doubt; inactive means no such curve, though single readings can be large; an effect the other way counts as inactive or inconclusive.

SMILES	Nrf2 ARE act	Nrf2 block	ClpP mod	miR-21 act	IL-2 act	A549 viability
O=c1oc2c3c4c(cc2c2c1CCC2)OCCN4CCC3	0%	-10%	18µM*	-18%	-2	?
O=[N+]([O-])c1ccc(CN2CCCCCC2)cc1	0%	7%	4%	0%	0	0%
O=S(=O)(c1ccc(NC(=S)NCc2cccnc2)cc1)N1CCCCC1	0%	23µM*	2%	?	0	-22%
COc1ccc2c(c1OC)C(=O)N(c1cccc(/C=C/C(=O)O)c1)C2	0%	16µM*	-7%	9%	1	-4%
Cc1cc2c(s1)c1cnn(Cc3cccc(Br)c3)c(=O)c1n2C	nt	?	nt	nt	nt	-1%
O=C1CCCC2=C1C1(CCCOC1)N=C(Nc1nc3ccccc3o1)N2 (centres undefined)	nt	?	nt	nt	nt	1%
C=C1CC2(OC1=O)c1ccccc1CCc1ccccc12	?	16µM*	2%	nt	-7	?
COc1ccc(CCNc2nc(-c3sc(C)nc3C)cs2)cc1OC	0%	21µM*	-1%	20%	-5	?
O=C(NCCO)c1cccc(Nc2nc(-c3ccccc3)c3cc(Cl)ccc3n2)c1	2%	15µM*	0%	13%	2	-27%
Cc1ccccc1NC(=O)Cn1nc(-c2ccccc2)nc(Cc2ccccc2)c1=O	-1%	nt	2%	5%	nt	-1%
CC(=O)c1c(C)[nH]c(C(=O)OCC(=O)NCC(C)C)c1C	2%	10µM*	nt	4%	-1	-14%
COc1ccc(-c2noc(CCCC(=O)NCc3ccco3)n2)cc1OC	10%	4%	28µM*	1%	0	-3%
O=S(=O)(c1ccc(SCCOc2ccc(Br)cc2)nc1)N1CCCC1	1%	16µM*	-5%	nt	1	3%
Cc1cccc(NC(=O)COc2ccc3c(c2)CCC3)n1	4%	?	28µM*	nt	-1	4%
CCc1ccc(N2CC(c3nnc(NC(=O)c4ccco4)s3)CC2=O)cc1 (centres undefined)	-1%	4%	4%	-9%	nt	5%
Cc1ccc2[nH]c(=O)c3cc(C(=O)NCCCN4CCC(C)CC4)sc3c2c1	5%	10%	13µM*	-15%	nt	1%
CCCN(CCC)c1nc(-c2ccccc2F)nc2ccccc12	7%	12%	0%	14%	nt	8%
Cc1cccn2cc(-c3ccc(S(=O)(=O)N4CCCCC4)cc3)nc12	4%	-10%	nt	-1%	0	-3%
Cc1cccc(C)c1N/C=C/c1onc(C)c1[N+](=O)[O-]	0%	-10%	-2%	-5%	1	3%
CCCc1cc(C(=O)O)c2ccccc2n1	0%	nt	-2%	2%	-1	6%
CCOC(=O)c1cnn(-c2nc(-c3ccc(F)cc3)cs2)c1C(F)(F)F	0%	?	32µM*	-5%	4	1%
Cc1nc(-c2ccc(Cl)cc2)sc1CCNC(=O)c1ccc(C(F)(F)F)cc1	-1%	nt	-41%	-5%	nt	5%
Cc1cc(C)cc(NC(=O)Nc2ccc3c(c2)N(C)C(=O)CS3)c1	3%	?	1%	20%	8	12%
CC(/C=N/NC(=O)c1cccs1)=C\c1ccco1	14µM*	?	nt	-55%	1	1%
Cc1cc(C)n(-c2ccc(C(=O)Nc3ccc(S(=O)(=O)NCc4ccco4)cc3)cc2)n1	-2%	26µM*	-1%	?	-2	?
SMILES	Nrf2 ARE act	Nrf2 block	ClpP mod	miR-21 act	IL-2 act	A549 viability
O=C1c2ccccc2C(=O)N1c1ncccc1O	nt	3%	nt	nt	nt	8%
COc1cccc(CSc2nc(-c3ccccc3F)nc3c2Cc2c(CO)cnc(C)c2O3)c1	7%	?	1%	-1%	nt	-1%
CCOc1cc(CNC(=O)NC2COc3ccccc3C2)cc(OCC)c1OCC (centres undefined)	8%	nt	0%	0%	nt	5%
Cc1ccc2cc(-c3noc(C(C)(C)C)n3)c(=O)[nH]c2c1	0%	5%	28µM*	-5%	1	0%
CCN(CC)c1ccc(NC(=O)Nc2cccc(C(C)=O)c2)cc1	5%	15µM*	-19%	-14%	-4	-1%
Cc1ccnc2ccc(Br)cc12	nt	nt	1%	nt	nt	nt
CC(C)(C)C(=O)N1CCN(c2ccc(NC(=O)c3ccc([N+](=O)[O-])o3)cc2)CC1	?	?	nt	-8%	0	-17%
Cc1cc(N2CCN(S(=O)(=O)c3ccc(Cl)cc3)CC2)c2ccccc2n1	0%	21µM*	?	26%	0	-22%
O=C(CC1(c2ccc(Cl)cc2)C2CC3CC(C2)CC1C3)NCCO (centres undefined)	0%	6%	13µM*	13%	1	-8%
Cc1cc(NS(=O)(=O)c2ccc(NC(=O)C(C)Oc3ccc4c(C)cc(=O)oc4c3)cc2)no1 (centres undefined)	0%	-6%	25µM*	-9%	1	-5%
Cc1c(NC(=O)C(C)(C)Oc2ccc(Cl)cc2)cccc1-c1nc2ccccc2o1	0%	?	?	?	nt	3%
CCOc1ccc(-n2nc3ccc(NC(=O)COc4ccccc4)cc3n2)cc1	-1%	11%	-26%	5%	nt	0%
COc1ccc(NC(=O)CSc2nnc3ccc(-c4ccccn4)nn23)cc1	0%	-11%	16µM*	nt	0	-8%
C(=C\c1ccnc2ccccc12)/c1cccnc1	nt	nt	2%	nt	nt	nt
CC(C)c1ccc(OCC(=O)Nc2ccc(S(=O)(=O)Nc3ncccn3)cc2)cc1	0%	11%	-3%	-11%	nt	-6%
CN(C)S(=O)(=O)c1cccc(NC(=O)c2ccccc2OCc2ccc(F)cc2)c1	0%	-23%	20µM*	1%	-6	12%
CC(NC(=O)c1cccc(S(=O)(=O)N2CCN(Cc3ccccc3)CC2)c1)c1ccccc1Cl (centres undefined)	0%	?	-1%	nt	0	2%
Cc1nnc(SCC(=O)Nc2sc3c(c2C#N)CCCC3)[nH]c1=O	2%	nt	-2%	-10%	2	0%
COc1ccc(CNC(=O)c2ccccc2C(=O)O)cc1	0%[9.22 µM]	10%	1%	-11%	0	9%
CCN(CC)S(=O)(=O)c1cc(NC(=O)C(C)OC(=O)c2[nH]c(C)c(C(C)=O)c2C)ccc1C (centres undefined)	6%	12µM*	1%	19%	-5	-18%
CC(C)OC(=O)CSc1nc(N)c(C#N)c(-c2ccco2)c1C#N	18%	6%	20µM*	-4%	0	-6%
